# Values joined by “and” are separate entries in the source; they are usually repeats but may differ in a detail not shown here. Identical values can stand only once. Inconclusive results are not listed. A call without a number means that no potency is given here. Where a structure was tested more than once in an assay, its records may differ in their call. Active and inactive are the calls of the source. Calls follow the shape of the dose curve; as a rule, active = well fitted curve in the direction sought with a large enough effect in the repeat runs; inconclusive = weak or mixed curves; inactive = no such curve, though single readings can be large; an effect the other way counts as inactive or inconclusive.
# Assay: Caspase-3/7 induction in HepG2 cells by small molecules, qHTS assay (AID 1346978); also: nearly all actives have a fitted effect of over 15% in size
# Settings: HepG2 caspase-3/7 activation, Caspase-Glo luminescence, 17 h; series mostly up to 92.4 µM
# Summary of the method: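 Caspase-3/7 induction was measured by Caspase-Glo 3/7 luminescence (30 min, room temperature) after a 17 hr compound exposure of wild-type HepG2 cells seeded at 2,000 per well and pre-incubated 5 hr.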
# Potency is read from the fitted curve at half-maximal effect.
row,Compound,Potency
1,O.O.O.O=C([O-])[C@H]([O-])[C@@H]([O-])C(=O)[O-].O=C([O-])[C@H]([O-])[C@@H]([O-])C(=O)[O-].[K+].[K+].[Sb+3].[Sb+3],inactive
2,O=c1c2ccccc2c(=O)c2c1cc(Cl)c1[nH]c3c([nH]c12)c(Cl)cc1c(=O)c2ccccc2c(=O)c13,inactive
3,CN(C)CCc1c[nH]c2ccccc12,inactive
4,CCN(CC)C(=S)S,inactive and 27.1 µM (active)
5,O=[N+]([O-])c1ccc(Cl)c(Cl)c1Cl,inactive
6,CNN,inactive
7,CCOP(=S)(OCC)Oc1cc(C)nc(N(CC)CC)n1,inactive
8,[O]=[Cr][O][Cr]=[O],inactive
9,O=[N+]([O-])c1cccc2cccc([N+](=O)[O-])c12,inactive
10,CCN(CC)CCc1c[nH]c2ccccc12,inactive
11,O=NN(CCO)CCO,inactive
12,CC(C)c1c(CN(C)C(C)Cc2ccccc2)n(C)n(-c2ccccc2)c1=O (stereo unspecified),inactive
13,CCOP(=S)(NC(C)C)Oc1ccccc1C(=O)OC(C)C (stereo unspecified),inactive
14,COc1ccc2c(c1OC)C(=O)O[C@@H]2[C@H]1c2cc3c(cc2CCN1C)OCO3,inactive
15,CCC[CH2][Sn]([CH2]CCC)([CH2]CCC)[CH2]CCC,68.6 µM (active)
16,O=[N+]([O-])C(Br)Br,inactive
17,CO/N=C(/C1=NOCCO1)c1ccccc1Oc1ncnc(Oc2ccccc2Cl)c1F,inactive
18,CC(C)C(Br)C(=O)NC(N)=O (stereo unspecified),inactive
19,O=C1C[C@@H]2OCC=C3CN4CC[C@]56c7ccccc7N1[C@H]5[C@H]2[C@H]3C[C@H]46,inactive

# Assay: Caspase-3/7 induction in CHO-K1 cells by small molecules, qHTS cell viability counter screen (AID 1346979); also: nearly all actives have a fitted effect of over 35% in size
# Settings: CellTiter-Fluor fluorescence, 17 h; series mostly up to 92.4 µM
# Summary of the method: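 Wild-type CHO-K1 cells (1,500/well) treated with compound after 5 h plating; after 16 h at 37C, viability read as CellTiter-Fluor fluorescence following 1 h reagent incubation, in the same wells as the caspase read.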
row,Compound,Potency
1,CC(C)Br,inactive
2,CN(C)c1ccc(N)cc1,42.2 µM (active)
3,N#Cc1c[nH]cc1-c1cccc2c1OC(F)(F)O2,48.6 µM (active)
4,Nc1cc(Cl)ccc1Cl,inactive
5,COP(=O)(OC)Oc1ccc([N+](=O)[O-])cc1,inactive
6,Nc1c(Cl)c(Cl)c(Cl)c(Cl)c1Cl,inactive
7,CSC1=N[C@@](C)(c2ccccc2)C(=O)N1Nc1ccccc1,8.63 µM (active)
8,FC(F)C(F)(F)OCC(Cn1cncn1)c1ccc(Cl)cc1Cl (stereo unspecified),48.3 µM (active)
9,c1ccc(Nc2ccc(Nc3ccccc3)cc2)cc1,48.4 µM (active)
10,c1csc(-c2ccc(-c3cccs3)s2)c1,inactive
11,CC[C@H](C)[C@H]1O[C@]2(C=C[C@@H]1C)C[C@@H]1C[C@@H](C/C=C(\C)[C@@H](O[C@H]3C[C@H](OC)[C@@H](O[C@H]4C[C@H](OC)[C@@H](NC)[C@H](C)O4)[C@H](C)O3)[C@@H](C)/C=C/C=C3\CO[C@@H]4[C@H](O)C(C)=C[C@@H](C(=O)O1)[C@]34O)O2,6.11 µM (active)
12,CC1CCCC1,inactive
13,CCC(OC(C)=O)C(CC(C)NC)(c1ccccc1)c1ccccc1 (stereo unspecified),69.2 µM (active)
14,Nc1ccc(N=Nc2ccccc2)cc1,29.8 µM (active)
15,Oc1ccc([C@H]2CNCc3c2ccc(O)c3O)cc1O,29.8 µM (active)
16,Clc1ccc(C2(Cn3cncn3)OCCO2)c(Cl)c1,inactive

row,Compound,Potency
1,Cc1nn(-c2cc(NS(C)(=O)=O)c(Cl)cc2Cl)c(=O)n1C(F)F,inactive
2,CSC(C)(C)/C=N/O,inactive
3,O.O.O.O=C([O-])[C@H]([O-])[C@@H]([O-])C(=O)[O-].O=C([O-])[C@H]([O-])[C@@H]([O-])C(=O)[O-].[K+].[K+].[Sb+3].[Sb+3],17.3 µM (active)
4,O=c1c2ccccc2c(=O)c2c1cc(Cl)c1[nH]c3c([nH]c12)c(Cl)cc1c(=O)c2ccccc2c(=O)c13,inactive
5,CN(C)CCc1c[nH]c2ccccc12,inactive
6,CCN(CC)C(=S)S,13.8 µM (active) and 7.65 µM (active) and 27.3 µM (active)
7,O=[N+]([O-])c1ccc(Cl)c(Cl)c1Cl,inactive
8,CNN,inactive
9,CCOP(=S)(OCC)Oc1cc(C)nc(N(CC)CC)n1,inactive
10,[O]=[Cr][O][Cr]=[O],inactive
11,O=[N+]([O-])c1cccc2cccc([N+](=O)[O-])c12,inactive
12,CCN(CC)CCc1c[nH]c2ccccc12,inactive
13,O=NN(CCO)CCO,inactive
14,CC(C)c1c(CN(C)C(C)Cc2ccccc2)n(C)n(-c2ccccc2)c1=O (stereo unspecified),inactive
15,CCOP(=S)(NC(C)C)Oc1ccccc1C(=O)OC(C)C (stereo unspecified),61.1 µM (active)
16,COc1ccc2c(c1OC)C(=O)O[C@@H]2[C@H]1c2cc3c(cc2CCN1C)OCO3,21.5 µM (active)

# — PubChem BioAssay (Tox21)
